PubChem BioAssay
A number with no mark means an inactive call. The list shows a part of the results. Active and inactive are the calls of the source. Cut-off read from the data, not from the text of the source, unless noted: active = inhibition above about 30%; inactive = the rest.

Tests used:
[1] = molecular target: Nuclear receptor coactivator 3 (Homo sapiens) (UniProt Q9Y6Q9); assay: NCOA3 GAL4-fusion reporter inhibition – cell-based, luminescence, quadruplicate, confirmation (AID 588792;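 active = mean inhibition over 43.08%, the solvent-only control mean plus 3 SD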;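 note: 0% = DMSO treated cells and 100% = gossypol at 36 µM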); details: HEK293 GAL4-SRC3 luciferase reporter, at 3.6 µM, hits give high values
[2] = test system: transactivating tegument protein VP16 (Human herpesvirus 1), Gal4-VP16 luciferase reporter; assay: repression of VP16-driven luciferase reporter – cell-based, luminescence, high throughput, counter-screen for SRC3 inhibitor project (AID 588794); details: mammalian cells, at 3.6 µM, hits give high values
[3] = molecular target: Nuclear receptor coactivator 1 (Homo sapiens) (UniProt Q15788); assay: NCOA1 GAL4-fusion reporter inhibition – cell-based, luminescence, quadruplicate, confirmation (AID 588820;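 active = mean inhibition above 46.68%, the untreated control wells mean plus 3 SD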;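 note: 0% = DMSO wells and 100% = gossypol 36 µM treated wells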); details: HEK293 GAL4-SRC1 luciferase reporter, at 3.6 µM, hits give high values
[4] = repression of VP16-driven luciferase reporter – cell-based, luminescence, high throughput, counter-screen for SRC1 inhibitor project (AID 588824; in the data active = inhibition above about 25%); details: cell-based VP16 transactivation luciferase luminescence; at 3.6 µM; hits give high values
[5] = test system: transactivating tegument protein VP16 (Human herpesvirus 1); assay: compounds suppressing VP16-driven luciferase signal – cell-based, luminescence, single concentration, counter-screen for SRC2 inhibitor project (AID 652007; in the data active = inhibition above about 36%); details: cell-based VP16 transactivation luciferase reporter, at 8.9 µM, hits give high values
[6] = molecular target: Nuclear receptor coactivator 2 (Homo sapiens) (UniProt Q15596); assay: inhibition of GAL4-SRC2 driven luciferase expression – cell-based, luminescence, HEK293, triplicate, confirmation (AID 652008;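 active = mean inhibition above 46.5%, the solvent-only control mean plus 3 SD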;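 note: 0% = DMSO-treated cells and 100% = Gossypol at 36 µM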); details: HEK293 GAL4-SRC2 luciferase reporter, at 8.9 µM, hits give high values
[7] = VP16-driven transactivation reporter suppression – cell-based, luminescence, HEK293, counter-screen for COUP-TFII antagonist project (AID 687007; in the data active = inhibition above about 13%); details: HEK293 Gal4-VP16 luciferase reporter, at 8.5 µM, hits give high values
[8] = molecular target: COUP transcription factor 2 (Homo sapiens) (UniProt P24468); assay: retest of COUP-TFII reporter suppressors – cell-based, luciferase reporter, HEK293, triplicate, confirmation (AID 687008;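 active = mean inhibition over three repeats above a set limit taken from the earlier primary screen, cut at about 38% in these data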;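 note: 100% = cells given the luciferase reporter alone without the COUP-TF2 vector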); details: HEK293 NGFI-A luciferase reporter, luminescence; at 8.5 µM; hits give high values
[9] = StAR promoter reporter inhibitors, counter-screen for LRH-1 inverse agonist project, cell-based, luminescence, high throughput (AID 651611; in the data active = inhibition above about 28%); details: StAR promoter luciferase reporter counterscreen, at 3.6 µM, hits give high values
[10] = molecular target: Nuclear receptor subfamily 5 group A member 2 (Homo sapiens) (UniProt O00482); assay: NR5A2 activity suppression in reporter cells – cell-based, luminescence, confirmation (AID 651613; in the data active = inhibition above about 42%;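 note: HEK293T cells co-transfected with LRH-1 and StAR promoter luciferase reporter; 0% = vehicle wells and 100% = parental cells lacking receptor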); details: cell-based LRH-1 luciferase reporter, inverse agonism; at 3.6 µM; hits give high values
[11] = molecular target: Steroidogenic factor 1 (Homo sapiens) (UniProt Q13285); assay: inverse agonism at SF1 nuclear receptor – cell-based, luminescence, high throughput, counter-screen for LRH-1 inverse agonist project (AID 651614; in the data active = inhibition above about 44%;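 note: cells cotransfected with StAR promoter reporter and SF1 expression vector; 0% = vehicle on cells with receptor and 100% = vehicle on cells lacking receptor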); details: cell-based SF1 luciferase reporter, at 3.6 µM, hits give high values
[12] = compounds suppressing VP16-driven luciferase signal – cell-based, luminescence, high throughput, counter-screen for LRH-1 inverse agonist project (AID 651615; in the data active = inhibition above about 33%); details: Gal4-VP16 luciferase reporter cells, at 3.6 µM, hits give high values

Chain of COUP transcription factor 2 (Homo sapiens) (P24468 whole entry, looked up): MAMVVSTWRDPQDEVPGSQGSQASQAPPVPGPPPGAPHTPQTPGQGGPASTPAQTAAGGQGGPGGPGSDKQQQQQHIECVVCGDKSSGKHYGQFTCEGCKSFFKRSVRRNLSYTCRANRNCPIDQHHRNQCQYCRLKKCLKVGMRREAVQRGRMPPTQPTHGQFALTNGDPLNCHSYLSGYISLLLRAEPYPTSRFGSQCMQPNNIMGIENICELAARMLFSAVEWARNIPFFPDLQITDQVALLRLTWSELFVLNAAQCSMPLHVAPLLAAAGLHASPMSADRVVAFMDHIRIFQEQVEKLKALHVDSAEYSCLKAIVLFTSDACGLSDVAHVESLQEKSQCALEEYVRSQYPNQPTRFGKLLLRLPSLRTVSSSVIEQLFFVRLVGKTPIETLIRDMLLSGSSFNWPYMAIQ
Chain of Nuclear receptor coactivator 2 (Homo sapiens) (Q15596 whole entry, looked up, the tested form may be a part): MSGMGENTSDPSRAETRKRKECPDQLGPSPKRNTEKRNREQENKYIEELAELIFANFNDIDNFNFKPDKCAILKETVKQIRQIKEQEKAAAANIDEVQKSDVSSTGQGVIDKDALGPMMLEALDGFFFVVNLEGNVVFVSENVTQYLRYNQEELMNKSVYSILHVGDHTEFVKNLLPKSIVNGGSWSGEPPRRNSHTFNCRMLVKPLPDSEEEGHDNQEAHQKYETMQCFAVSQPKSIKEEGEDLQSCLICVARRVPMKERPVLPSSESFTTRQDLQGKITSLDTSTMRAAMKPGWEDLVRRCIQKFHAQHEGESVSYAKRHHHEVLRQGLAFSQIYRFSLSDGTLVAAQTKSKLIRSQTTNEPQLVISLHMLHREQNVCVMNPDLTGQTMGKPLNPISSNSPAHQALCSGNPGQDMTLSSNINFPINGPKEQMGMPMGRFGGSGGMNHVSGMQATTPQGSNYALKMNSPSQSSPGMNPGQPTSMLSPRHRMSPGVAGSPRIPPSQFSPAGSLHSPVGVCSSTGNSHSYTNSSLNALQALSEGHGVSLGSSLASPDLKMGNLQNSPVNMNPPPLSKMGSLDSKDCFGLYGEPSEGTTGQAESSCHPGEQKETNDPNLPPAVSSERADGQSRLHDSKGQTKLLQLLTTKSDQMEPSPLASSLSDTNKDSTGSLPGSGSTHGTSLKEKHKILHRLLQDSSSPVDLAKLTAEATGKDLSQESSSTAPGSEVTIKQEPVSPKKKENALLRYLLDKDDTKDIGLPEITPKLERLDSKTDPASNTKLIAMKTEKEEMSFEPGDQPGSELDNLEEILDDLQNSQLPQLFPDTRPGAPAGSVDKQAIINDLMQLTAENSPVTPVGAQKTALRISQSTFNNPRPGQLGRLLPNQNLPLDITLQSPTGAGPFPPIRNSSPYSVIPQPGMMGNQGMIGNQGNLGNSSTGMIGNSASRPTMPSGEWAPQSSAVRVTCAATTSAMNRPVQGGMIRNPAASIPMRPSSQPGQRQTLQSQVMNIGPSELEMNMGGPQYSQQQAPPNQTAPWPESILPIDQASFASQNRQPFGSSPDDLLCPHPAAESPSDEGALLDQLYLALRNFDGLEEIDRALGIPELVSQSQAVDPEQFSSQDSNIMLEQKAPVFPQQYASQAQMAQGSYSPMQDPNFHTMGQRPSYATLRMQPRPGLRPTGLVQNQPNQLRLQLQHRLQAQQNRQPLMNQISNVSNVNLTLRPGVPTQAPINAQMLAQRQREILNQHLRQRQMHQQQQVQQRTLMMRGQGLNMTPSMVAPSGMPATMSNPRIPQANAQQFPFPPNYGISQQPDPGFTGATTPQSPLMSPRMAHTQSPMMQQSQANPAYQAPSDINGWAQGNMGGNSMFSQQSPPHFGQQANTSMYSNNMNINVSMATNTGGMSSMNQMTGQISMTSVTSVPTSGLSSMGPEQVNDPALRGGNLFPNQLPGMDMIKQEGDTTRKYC
Chain of Nuclear receptor coactivator 1 (Homo sapiens) (Q15788 whole entry, looked up, the tested form may be a part): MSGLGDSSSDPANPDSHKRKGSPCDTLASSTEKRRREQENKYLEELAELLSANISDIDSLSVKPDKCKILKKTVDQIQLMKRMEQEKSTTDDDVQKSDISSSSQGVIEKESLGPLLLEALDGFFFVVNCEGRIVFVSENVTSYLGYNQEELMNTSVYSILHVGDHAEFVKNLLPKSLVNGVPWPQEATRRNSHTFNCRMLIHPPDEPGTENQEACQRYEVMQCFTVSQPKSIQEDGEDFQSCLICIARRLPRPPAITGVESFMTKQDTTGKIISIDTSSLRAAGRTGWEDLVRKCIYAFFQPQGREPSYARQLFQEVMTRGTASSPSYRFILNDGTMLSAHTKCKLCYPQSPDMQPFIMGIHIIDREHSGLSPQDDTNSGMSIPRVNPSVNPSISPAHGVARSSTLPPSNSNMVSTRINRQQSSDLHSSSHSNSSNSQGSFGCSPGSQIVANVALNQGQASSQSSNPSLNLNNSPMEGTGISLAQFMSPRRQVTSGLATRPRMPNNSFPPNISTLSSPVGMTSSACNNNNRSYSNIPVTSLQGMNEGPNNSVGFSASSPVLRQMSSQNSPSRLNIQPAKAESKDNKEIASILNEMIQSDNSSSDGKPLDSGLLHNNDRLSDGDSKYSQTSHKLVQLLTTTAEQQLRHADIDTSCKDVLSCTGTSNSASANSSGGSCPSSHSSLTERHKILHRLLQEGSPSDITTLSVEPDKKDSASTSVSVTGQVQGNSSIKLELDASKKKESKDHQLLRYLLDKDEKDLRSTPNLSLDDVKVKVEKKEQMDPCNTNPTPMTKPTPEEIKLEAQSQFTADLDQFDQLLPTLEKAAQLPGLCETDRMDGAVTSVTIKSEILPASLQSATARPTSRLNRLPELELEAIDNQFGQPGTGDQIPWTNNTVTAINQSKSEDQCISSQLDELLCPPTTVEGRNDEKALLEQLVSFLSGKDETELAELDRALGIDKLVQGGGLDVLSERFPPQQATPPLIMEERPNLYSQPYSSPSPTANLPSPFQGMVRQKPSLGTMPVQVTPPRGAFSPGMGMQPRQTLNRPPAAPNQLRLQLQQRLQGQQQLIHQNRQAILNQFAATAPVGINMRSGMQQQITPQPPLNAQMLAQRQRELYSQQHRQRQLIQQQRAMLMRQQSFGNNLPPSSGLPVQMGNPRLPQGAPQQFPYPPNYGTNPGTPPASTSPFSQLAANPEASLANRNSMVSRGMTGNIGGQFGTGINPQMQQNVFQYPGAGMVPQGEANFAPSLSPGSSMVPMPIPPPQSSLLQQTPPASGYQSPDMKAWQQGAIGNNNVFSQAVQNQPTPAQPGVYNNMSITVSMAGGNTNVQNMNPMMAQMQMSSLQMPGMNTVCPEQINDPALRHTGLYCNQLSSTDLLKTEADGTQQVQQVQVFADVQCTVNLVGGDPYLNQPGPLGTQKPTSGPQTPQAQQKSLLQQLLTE
Chain of Steroidogenic factor 1 (Homo sapiens) (Q13285 whole entry, looked up, the tested form may be a part): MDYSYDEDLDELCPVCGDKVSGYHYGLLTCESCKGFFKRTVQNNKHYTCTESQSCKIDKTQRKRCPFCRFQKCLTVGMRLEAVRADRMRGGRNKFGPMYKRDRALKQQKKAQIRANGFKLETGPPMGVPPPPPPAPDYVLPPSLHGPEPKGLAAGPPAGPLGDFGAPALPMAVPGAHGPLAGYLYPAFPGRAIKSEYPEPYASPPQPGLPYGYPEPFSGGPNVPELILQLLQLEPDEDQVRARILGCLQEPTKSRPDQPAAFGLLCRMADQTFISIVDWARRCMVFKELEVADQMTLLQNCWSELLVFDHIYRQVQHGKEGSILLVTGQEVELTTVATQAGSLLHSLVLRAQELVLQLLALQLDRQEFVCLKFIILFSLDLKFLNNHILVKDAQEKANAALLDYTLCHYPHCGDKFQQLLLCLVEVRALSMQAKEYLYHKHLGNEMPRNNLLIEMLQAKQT
Chain of Nuclear receptor subfamily 5 group A member 2 (Homo sapiens) (O00482 whole entry, looked up): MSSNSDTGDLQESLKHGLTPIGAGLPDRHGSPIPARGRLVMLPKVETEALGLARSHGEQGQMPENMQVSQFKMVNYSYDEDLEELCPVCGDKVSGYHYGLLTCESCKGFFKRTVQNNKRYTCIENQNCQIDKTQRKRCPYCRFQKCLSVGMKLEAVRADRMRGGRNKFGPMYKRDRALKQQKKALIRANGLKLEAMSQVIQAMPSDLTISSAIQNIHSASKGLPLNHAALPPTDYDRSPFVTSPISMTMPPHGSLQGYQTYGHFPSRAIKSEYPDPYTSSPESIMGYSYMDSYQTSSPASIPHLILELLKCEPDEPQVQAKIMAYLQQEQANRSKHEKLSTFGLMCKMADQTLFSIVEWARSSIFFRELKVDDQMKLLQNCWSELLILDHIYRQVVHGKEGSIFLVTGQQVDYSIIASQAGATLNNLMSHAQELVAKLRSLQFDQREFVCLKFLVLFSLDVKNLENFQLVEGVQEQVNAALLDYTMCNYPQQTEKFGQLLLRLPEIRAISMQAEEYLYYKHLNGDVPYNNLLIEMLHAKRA

Structure (SMILES): CS(=O)(=O)Nc1ccc(-c2cnc3cccnn23)cc1
- inhibition [1]: 67.9% (active)
- inhibition [2]: 41.6% (active)
- inhibition [3]: 57.5% (active)
- inhibition [4]: 51.7% (active)
- inhibition [5]: -12.1%
- inhibition [6]: 45.8%

Structure (SMILES): O=C(CN1C(=O)c2ccccc2S1(=O)=O)N1CCc2ccccc21
- inhibition [1]: 60.5% (active)
- inhibition [2]: 60.9% (active)
- inhibition [3]: 40.8%
- inhibition [4]: 65.1% (active)
- inhibition [5]: 65.5% (active)
- inhibition [6]: 85.9% (active)
- inhibition [7]: 65.9% (active)
- inhibition [8]: 74.9% (active)

Structure (SMILES): Cc1cc(/C=N/Nc2ncnc(N)c2[N+](=O)[O-])c(C)n1-c1ccccc1
- inhibition [1]: 26%
- inhibition [2]: 12.4%
- inhibition [3]: -28.1%
- inhibition [4]: -10.1%
- inhibition [5]: 23.9%
- inhibition [6]: 61.2% (active)

Structure (SMILES): CN(Cc1nccs1)C(=O)c1cc(COc2cccc3cnccc23)on1
- inhibition [1]: 27.5%
- inhibition [2]: 36.1% (active)
- inhibition [3]: 19.8%
- inhibition [4]: 34.7% (active)
- inhibition [5]: 16.6%
- inhibition [6]: 51.8% (active)

Structure (SMILES): Nc1ccccc1Nc1cccc(C(F)(F)F)c1
- inhibition [1]: 25.9%
- inhibition [2]: 18.6%
- inhibition [3]: -6.37%
- inhibition [4]: 13.5%
- inhibition [5]: 6.37%
- inhibition [6]: 43.7%

Structure (SMILES): CCc1nc(N)nc(N)c1-c1ccc(Cl)c([N+](=O)[O-])c1
- inhibition [1]: 56.7% (active)
- inhibition [2]: 24.9%
- inhibition [3]: 58.2% (active)
- inhibition [4]: 25%
- inhibition [5]: 28.1%
- inhibition [6]: 24.5%

Structure (SMILES): COc1ccc2c(c1OC)C(=O)N1c3ccccc3C(=O)N(c3ccccc3F)C21 (configuration not stated)
- inhibition [1]: 17.7%
- inhibition [2]: 10.7%
- inhibition [9]: 53.5% (active)
- inhibition [10]: 48.5% (active)
- inhibition [11]: 54.1% (active)
- inhibition [12]: 16.9%

Structure (SMILES): COc1cccc(CNc2nc3cc(-c4cnn(Cc5ccccc5)c4)sc3c(=O)n2C)c1
- inhibition [1]: 6.76%
- inhibition [2]: 30.1% (active)
- inhibition [9]: 32.4% (active)
- inhibition [10]: 47.3% (active)
- inhibition [11]: 52% (active)
- inhibition [12]: 46.9% (active)

Structure (SMILES): Cc1cc(C)c[n+](C(C)C(=O)c2ccc(-c3ccccc3)cc2)c1 (configuration not stated)
- inhibition [1]: 16.9%
- inhibition [2]: 40.2% (active)
- inhibition [9]: 29.7% (active)
- inhibition [10]: 81.4% (active)
- inhibition [11]: 66.4% (active)
- inhibition [12]: 64.2% (active)

Structure (SMILES): Cn1c(CCN2CCN(c3ccccn3)CC2)nc2cc(NC(=O)COc3ccc(Cl)cc3)ccc21
- inhibition [1]: 18%
- inhibition [2]: 33.9% (active)
- inhibition [9]: 29.2% (active)
- inhibition [10]: 49.8% (active)
- inhibition [11]: 51.4% (active)
- inhibition [12]: 51.6% (active)

Structure (SMILES): CCNc1nc(NC(C)(C)C)nc(SC(C(C)=O)C(C)=O)n1
- inhibition [1]: 23.3%
- inhibition [2]: 32% (active)
- inhibition [9]: 60.2% (active)
- inhibition [10]: 72.4% (active)
- inhibition [11]: 64.2% (active)
- inhibition [12]: 49.4% (active)

Structure (SMILES): C=CCSc1nsc(NC(=O)Nc2cccc(C(C)=O)c2)n1
- inhibition [1]: 44% (active)
- inhibition [2]: 31.2% (active)
- inhibition [3]: 46.4%
- inhibition [4]: 27.2% (active)
- inhibition [5]: -25.7%
- inhibition [6]: 17.3%
- inhibition [7]: -25.6%
- inhibition [8]: 2.43%

Structure (SMILES): COc1ccc(Nc2ccncc2[N+](=O)[O-])cc1
- inhibition [1]: 41.1%
- inhibition [2]: 27.4%
- inhibition [9]: 13.4%
- inhibition [10]: 75.5% (active)
- inhibition [11]: 64.4% (active)
- inhibition [12]: 39.3% (active)

Structure (SMILES): c1ccc(CNc2nc(-c3ccccn3)nc3ccccc23)cc1
- inhibition [1]: 21.8%
- inhibition [2]: 29.9% (active)
- inhibition [9]: 68.7% (active)
- inhibition [10]: 76.8% (active)
- inhibition [11]: 84.3% (active)
- inhibition [12]: 66.5% (active)

Structure (SMILES): COc1ccc(NC(=O)c2cc(-c3cc(Cl)ccc3C)n[nH]2)cc1OC
- inhibition [1]: 20.2%
- inhibition [2]: 50.6% (active)
- inhibition [9]: 30.7% (active)
- inhibition [10]: 57% (active)
- inhibition [11]: 61.1% (active)
- inhibition [12]: 64.4% (active)

Structure (SMILES): COc1ccc(C(=O)C2CCCN(Cc3cccn3-c3ccc(Cl)cn3)C2)c(OC)c1 (configuration not stated)
- inhibition [1]: 17.1%
- inhibition [2]: 25.5%
- inhibition [9]: 19%
- inhibition [10]: 47.7% (active)
- inhibition [11]: 47.4% (active)
- inhibition [12]: 41.2% (active)

Structure (SMILES): CC1(C)CC[C@]2(C(=O)n3ccnc3)CC[C@]3(C)[C@H](C(=O)C=C4[C@@]5(C)C=C(C#N)C(=O)C(C)(C)[C@@H]5CC[C@]43C)[C@@H]2C1
- inhibition [1]: 93.8% (active)
- inhibition [2]: 82% (active)
- inhibition [4]: 93.8% (active)

Structure (SMILES): COc1cc(SC)ccc1C(=O)Nc1nc(C)cs1
- inhibition [1]: 15.6%
- inhibition [2]: 15.1%
- inhibition [3]: -68.3%
- inhibition [4]: 14.8%
- inhibition [5]: 50.1% (active)
- inhibition [6]: 75.4% (active)
- inhibition [7]: 46.4% (active)
- inhibition [8]: 69.1% (active)

Structure (SMILES): CCOC(=O)C1=Nc2ccccc2C1=[N+]=[N-]
- inhibition [1]: 35.7%
- inhibition [2]: 46% (active)
- inhibition [9]: 14.1%
- inhibition [10]: 53.3% (active)
- inhibition [11]: 45.2% (active)
- inhibition [12]: 53.2% (active)
